The list is not random: actives were taken first. Their share in the collection is about 10%.
GLS inhibitor – blocks human kidney-isoform glutaminase activity; O94925; GLS enzymatic activity, qHTS titration; Potency, µM (titrated, usually from 45.5 µM), inactives show at the highest dose activity change, negative = inhibition, actives largely listed as inhibitors; hit rate 0.21% among 410,000; AID 624170; also: % is scaled to controls: 0 for no effect and ±100 for the full control effect
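Assay buffer: 45 mM KH2PO4 pH 8.2, 0.02% Tween-20. hKGA acts on L-glutamine (1 mM solution added); product glutamate is reported by an oxidase/peroxidase Amplex Red coupling, with fluorescence taken at baseline and 30 min.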
BAZ2B inh – BAZ2B (human) inhibition | Q9UIF8 | AlphaScreen BAZ2B-H3K14Ac peptide displacement | Potency, µM (doses to about 114 µM), inactives show top-dose activity change, negative = inhibition, usual class: inhibitors | hit rate 4.4% among 360,000; also: % is scaled to controls: 0 for no effect and ±100 for the full control effect; nearly all actives have a fitted effect of over 60% in size
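Compounds, titrated to a top concentration of 110 uM, were incubated 30 min at room temperature with preformed BAZ2B/acetyl-K14 H3 peptide complex (50 nM each). Proximity signal was measured by AlphaScreen after 20 min with beads.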
JMJD2A Tudor inh – JMJD2A Tudor domain (human) inhibition. hit rate 4.4% among 390,000. AlphaScreen JMJD2A-Tudor / H3K4me3 peptide binding. AID 504339. Potency, µM (titrated, usually from 114 µM), for the others: top-dose activity change, negative = inhibition, usual class: inhibitors; also: % is scaled to controls: 0 for no effect and ±100 for the full control effect; nearly all actives have a fitted effect of over 50% in size
G9a inh – G9a (human) methyltransferase inhibition; Q96KQ7; G9a H3K9 monomethylation, AlphaScreen, 2 h; Potency, µM (series often up to 102 µM), for inactives: at the top dose activity, negative = inhibition, most hits filed as inhibitors; hit rate 8.8% among 350,000; AID 504332; also: % is scaled to controls: 0 for no effect and ±100 for the full control effect; nearly all actives have a fitted effect of over 75% in size
Target sequence (Q96KQ7 913-1193 limits assumed): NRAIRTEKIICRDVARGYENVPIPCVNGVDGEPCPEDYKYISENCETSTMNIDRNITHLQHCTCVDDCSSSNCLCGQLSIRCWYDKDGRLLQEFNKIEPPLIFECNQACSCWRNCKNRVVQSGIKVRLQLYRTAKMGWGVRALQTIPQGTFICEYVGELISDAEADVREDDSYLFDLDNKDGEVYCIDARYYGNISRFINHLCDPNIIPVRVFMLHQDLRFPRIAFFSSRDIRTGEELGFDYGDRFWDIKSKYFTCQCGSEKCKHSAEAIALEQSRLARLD
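Signal arises when biotinylated H3K9 peptide, once monomethylated, bridges streptavidin donor and antibody-captured acceptor beads. Enzyme at 20 nM was preincubated 15 min with test compounds; peptide 500 nM and SAM 20 uM then reacted for 2 h.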
HP1b chromo inh – blocks HP1-beta chromodomain binding to methylated histone tails | P83916 | AlphaScreen HP1-beta / biotin-H3K9me3 peptide binding | Potency, µM (top dose mostly 114 µM), inactives show top-dose activity change, negative = inhibition, hits mostly inhibitors | hit rate 0.56% among 390,000 | AID 540317; also: nearly all actives have a fitted effect of over 70% in size
Target sequence (P83916 whole entry, looked up): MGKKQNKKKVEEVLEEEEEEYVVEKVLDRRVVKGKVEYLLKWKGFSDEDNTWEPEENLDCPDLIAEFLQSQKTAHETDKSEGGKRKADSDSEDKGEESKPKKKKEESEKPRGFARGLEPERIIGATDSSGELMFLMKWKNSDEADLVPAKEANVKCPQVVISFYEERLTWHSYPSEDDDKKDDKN
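Compound inhibition of the preformed complex between 50 nM HP1-beta and 50 nM biotinylated H3K9me3 peptide was read by AlphaScreen. Buffer was PBS pH 7.4 with 0.01% Tween-20. Incubations ran 30 min at room temperature, with 10 ug/mL donor/acceptor beads.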
* = called active by the depositor; ? = inconclusive; · = no result given; [ ] = remark or other dose. Calls follow the shape of the dose curve; as a rule, active = well fitted curve in the direction sought with a large enough effect; inconclusive = small, poorly fitted or top-dose-only effect, or another doubt; inactive = no such curve, though single readings can be large; an effect the other way counts as inactive or inconclusive. Potency is read from the fitted curve at half-maximal effect.

SMILES | GLS inhibitor | BAZ2B inh | JMJD2A Tudor inh | G9a inh | HP1b chromo inh
COc1ccc(C(=O)c2sc(Nc3ccccc3)nc2N)cc1OC | ? | -32% | ? | 71µM* | -24%
O=C(CSc1n[nH]c(-c2ccccn2)n1)Nc1ccc(Cl)cc1 | 0% | 5µM* | 10µM* | 35% | 56%
COc1ccc([N+](=O)[O-])cc1/C=N/NC(=O)Cc1ccccc1 | -5% | 0% | -25% | 20% | 25%
CC[C@@H](C)C(N)C(=O)O (some centres undefined) | -4% | · | · | 1%[12.7 µM] | ·
CCN(CC)c1ccc(NC(=O)COC(=O)COc2ccccc2[N+](=O)[O-])cc1 | 21% | 45µM* | 32µM* | 7.1µM* | -66%
COc1ccc(C(=O)Nc2ccc(NC(=O)c3cccs3)cn2)cc1 | -6% | ? | ? | 22µM* | 32%
CN(CC(=O)NCc1ccc(F)cc1)S(=O)(=O)c1ccc2[nH]c3c(c2c1)CCCC3 | 11% | 40µM* | ? | 16µM* | -2%
COc1ccc(/C=C2\SC(=O)N(CCCC(=O)Nc3ccc(C(=O)O)cc3)C2=O)cc1OC | 6% | -2% | -4% | 9% | 15%
Cc1ccc(CN2CCN(/N=C/C(Br)=C\c3ccccc3)CC2)cc1 | 10% | 32µM* | ? | · | -24%
COc1ccc2c(/C=N/Nc3ccc(C(=O)O)cc3)c[nH]c2c1 | 40% | ? | ? | ? | 9%
CC1=C(C(=O)N(C(C)C)C(C)C)CC(CC(=O)NCc2cccs2)C(=O)N1Cc1ccccc1 (centres undefined) | -1% | · | · | · | ·
O=S(=O)(c1cccc(-c2csc(-c3cccnc3)n2)c1)N1CCCCC1 | 4% | -24% | -29% | -4%[2.33 µM] | 26%
O=[N+]([O-])c1cc(S(=O)(=O)Nc2ccccc2)ccc1Nc1ccccc1 | 1% | · | 22µM* | · | ?
CCCCc1c(C)nc2ccc(C)cc2c1SCCC(=O)O | 0% | -16% | -15% | -5%[59 µM] | 38%
CN(C)c1ccc(CNC(=O)c2ccccc2NC(=O)c2nsc3ccccc23)cc1 | 2% | -30% | -21% | -25%[59 µM] | 4%[57 µM]
O=C1C=C(O)c2c(O)cc(O)c(O)c2C1=O | ? | · | 1.6µM* | · | ?
COc1cc([N+](=O)[O-])ccc1NC(=S)Nc1cccc(C(=O)O)c1 | 13% | -27% | -15% | 10µM* | -9%
[O-]c1c[n+](-c2ccccc2)no1 | -5% | -2% | -18% | 5µM* | 57%
Cc1cccc(NC(=O)Cc2ccc(F)cc2)c1 | 2% | 10% | -6% | 6% | 20%
COc1ccc(C(=O)C(/C=N/O)=N/Nc2ccc(F)cc2)cc1 | -1% | ? | -16% | 18µM* | 20%
S=c1[nH]nc(Cn2cnc3ccccc32)n1-c1ccccc1 | -7% | -15% | 4.5µM* | 8.9µM* | -7%
Cc1cc2nc(-c3ccc(OCc4ccc(F)cc4)cc3)cc(C(F)(F)F)n2n1 | 8% | 5% | -2% | 18%[59 µM] | 37%
C[C@@H]1CC[C@]2(C(=O)O[C@@H]3O[C@H](CO)[C@@H](O)[C@H](O)[C@H]3O)CC[C@]3(C)C(=CCC4[C@@]5(C)C[C@@H](O)[C@H](O)[C@@](C)(C(=O)O[C@@H]6[C@H](O)C[C@@]7(C)C(CC[C@]8(C)C7CC=C7[C@H]9[C@](C(=O)O[C@@H]%10O[C@H](CO)[C@@H](O)[C@H](O)[C@H]%10O)(CC[C@@H](C)[C@@]9(C)O)CC[C@]78C)[C@@]6(CO)C(=O)O)C5CC[C@]43C)[C@@H]2[C@]1(C)O (some centres undefined) | 7.1µM* | · | -13% | · | 21%
c1ccc(Nc2cc(-c3ccoc3)ncn2)cc1 | · | · | · | -15%[0.501 µM] | ·
CC(=O)c1cccc(NC(=O)CC2S/C(=N/N=C/c3ccccc3)NC2=O)c1 (centres undefined) | 3% | -17% | 3% | 42%[59 µM] | 58%
SMILES | GLS inhibitor | BAZ2B inh | JMJD2A Tudor inh | G9a inh | HP1b chromo inh
Nc1ccc(O)cc1C(=O)OCC(=O)C12CC3CC(CC(C3)C1)C2 | 15% | 50µM* | ? | 32µM* | -19%
COc1ccccc1N1CCN(C(=O)c2ccc(Nc3nc4ccccc4n4nnnc34)cc2)CC1 | -1% | 1% | -18% | 7%[59 µM] | 22%
CCc1ccc(CN(C(=O)c2ccco2)C2CCS(=O)(=O)C2)cc1 (centres undefined) | -1% | 2% | 22µM* | ? | 12%
C=CCN(CC=C)CCOc1cccc2ccccc12 | 4% | 50µM* | 20µM* | 11µM* | ?
CCCCC(=O)Nc1cc(Cl)ccc1C(=O)O | 10% | ? | 5% | 25µM* | 46%
N#Cc1cc(NC(=O)c2ccc(F)cc2)c(=O)n2c1[nH]c1ccccc12 | · | -12% | · | 3.5µM* | ·
N#Cc1c(Nc2ccccc2)[n+]([O-])c2ccc(Cl)cc2[n+]1[O-] | 5% | · | -31% | · | ?
O=C(NC1CCCN(c2ccc(C(F)(F)F)cn2)C1)c1ccncc1 (centres undefined) | -1% | -3% | -9% | 0% | 24%
NS(=O)(=O)c1ccc(CCNC(=S)NC2CCCCC2)cc1 | -10% | -6% | -16% | 9% | 7%
CCOc1ccccc1C1C2C(=O)N(c3ccccc3)C(=O)C2ON1c1ccccc1 (centres undefined) | 6% | · | -18% | ? | 38%
CC(C)c1ccc(NC(=O)[C@@H](C)NC(=O)[C@@H]2Cc3ccccc3CN2)cc1 | -5% | -21% | -12% | ? | 51%
Cc1cc2c(s1)c1cnn(Cc3c(F)ccc(F)c3F)c(=O)c1n2C | · | · | -5% | · | ·
COc1ccc(N2CCn3c2nc2c3c(=O)n(CCCc3ccccc3)c(=O)n2C)c(OC)c1 | -4% | ? | ? | 32µM* | -14%
O=C(CSc1ccc2nnc(-c3cccnc3)n2n1)N1CCOCC1 | 7% | -23% | -23% | ? | 32%
O=C(NNC(=O)C1CC1)c1cccc([N+](=O)[O-])c1 | -4% | -12% | -10% | 18% | 33%
Cc1cc(CN(C)Cc2ccc(OCC(O)CN(C)Cc3ccccc3)cc2)on1 (centres undefined) | 6% | -15% | -26% | -25% | 12%
CCOc1ccc(-c2nc3c(C#N)c[nH]n3c2NC2CCCCC2)cc1 | 13µM* | -5% | -21% | -5%[59 µM] | 13%
CC(C)C[C@@H](CN)NC(=O)c1nc[nH]c1C(=O)N[C@@H](C)C(=O)CNC[C@H](C)NC(=O)c1nc[nH]c1C(=O)N[C@@H](CC(=O)O)C(=O)O | 1% | · | 56µM* | · | 45%

High-throughput results from PubChem BioAssay.
